Common to all, as to assay: NCI-60 one-dose screen, 48 h (100 = growth as untreated, 0 = no growth, -100 = all killed)
What all share (details): 10 µM unless noted

Experiment [1] has as its system SR leukemia.
Experiment [2] deals with RPMI-8226 leukemia.
Experiment [3] concerns OVCAR-8 ovarian.
In experiment [4] the test system is OVCAR-5 ovarian.
Experiment [5] concerns OVCAR-4 ovarian.
Experiment [6] deals with SK-OV-3 ovarian.
Experiment [7] deals with IGROV1 ovarian.
Experiment [8] concerns OVCAR-3 ovarian.
The test system of experiment [9] is HS 578T breast.
The test system of experiment [10] is NCI/ADR-RES ovarian.

SMILES strings stand for the structures. About 83,000 compounds went through this panel and 20% of them were active in at least one assay; those are over-represented in the sample as a whole.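 Compound tested at a single concentration for 48 hours in 96-well plates; a percent growth value below 10 was scored as active.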 Unmarked numbers belong to inactive results. Activity calls are given as the source filed them.

Consider `CCN(CC)S(=O)(=O)c1cccc([N+](=O)[O-])c1`, for which the growth in experiment [1] is 103%; in experiment [2] it was 93.2%; in [3], 85.7%; in experiment [4], 109%; in experiment [5] it was 95.4%; in experiment [6] it was 86.9%. In addition, the growth in experiment [7] is 107%; in [8] it was 108%; in [9], 97.9%; in experiment [10] it was 103%.
With `COc1ccc(-c2c[nH]c(C(=O)O)c2-c2cc(OC)c3c(c2OC)OCO3)cc1`, the growth in [1] was 106%; in experiment [2] it was 140%; in [3] it was 101%; in [4] it was 96.5%; in [5], 100%; in experiment [6], 119%. Moreover, the growth in experiment [7] was 103%; in experiment [8] it was 109%; in experiment [9], 99.9%; in [10] it was 99.2%.
In the case of `COc1ccc(C2CC(c3cccc(Nc4ccncc4)c3)=NN2c2ccccc2)cc1` (configuration not stated), the growth in experiment [1] was 2.73% (active); in experiment [2], -6.86% (active); in [3], 20.5%; in [4] it was 79.7%; in experiment [5], 51.8%; in [6], 67.7%. Besides, the growth in experiment [7] was 43.7%; in experiment [8], 61.3%; in experiment [9], 68.5%; in [10], 69.9%.
With `C=C(C)[C@@H]1CC[C@]2(C=O)CC[C@]3(C)[C@H](CC[C@@H]4[C@@]5(C)CCCNC(C)(C)[C@@H]5CC[C@]43C)[C@@H]12`, the growth in [1] is -31.4% (active); in experiment [2] it was 12.3%; in [3], 90.9%; in experiment [4], 93.3%; in experiment [5] it was 82.3%; in experiment [6], 106%. Also, the growth in experiment [7] was 50.8%; in [8], 77.5%; in experiment [9], 89.1%; in experiment [10], 85.3%.
As for `O=C1Nc2cc(-c3ccncc3)ccc2/C1=C/c1ccc[nH]1`, the growth in experiment [1] was 15%; in experiment [2] it was 81.8%; in [3], 101%; in [4] it was 76.9%; in experiment [5] it was 37.3%; in experiment [6], 93.3%. In addition, the growth is 80.8% in experiment [7], 107% in [9] and 94.6% in experiment [10].
Turning to `CC(C)CN(C(=O)c1ccc(Cl)cc1)c1c(N)n(CC(C)C)c(=O)[nH]c1=O`, the growth in experiment [1] was 64.1%; in [2], 84.8%; in experiment [3] it was 93.8%; in experiment [4], 88.3%; in experiment [5] it was 107%; in experiment [6], 26.8%. The values for the growth in [8], in experiment [9] and in experiment [10] were 115%, 84.8% and 101%, respectively.
Consider `COc1ccc(-c2nc(N/N=C/c3cccc(O)c3)nc(N3CCOCC3)c2C#N)cc1`, for which the growth in experiment [1] was -20.3% (active); in experiment [2] it was 32.1%; in experiment [3], 68.8%; in experiment [4], 117%; in experiment [5], 89.3%; in experiment [6], 104%. Besides, the values for the growth in [8], in experiment [9] and in experiment [10] were 75.8%, 69.3% and 74.8%, respectively.
For the molecule `CCN(CC)CCCC(C)Nc1c2c(nc3ccc(OC)cc13)CCCC2` (configuration not stated), the growth in [1] is 93.6%; in [2], 100%; in experiment [3], 105%; in [4] it was 90.2%; in [5], 103%; in experiment [6], 119%. The growth in experiment [8] was 102%; in [9], 93.5%; in experiment [10], 96.8%.
In the case of `N/C(=N\N=C\c1cc2ccccc2[nH]1)N/N=C/c1cc2ccccc2[nH]1`, the growth in experiment [1] was 6.87% (active); in [2], 88.2%; in [3] it was 97.4%; in experiment [4], 109%; in experiment [5], 83%; in [6], 88.6%. The growth in experiment [7] is 64.4%; in experiment [9], 90.3%; in experiment [10], 100%.
For the molecule `COc1cccc(NC(=O)c2cccc(-c3cc(=O)c4c(OC)c(OC)c(OC)cc4o3)c2)c1`, the growth in experiment [1] is 41.9%; in experiment [2] it was 17%; in experiment [3], 47%; in [4] it was 90.1%; in experiment [5] it was 62.6%; in [6] it was 109%. The growth is 66.6% in [8], 46.2% in experiment [9] and 64.8% in experiment [10].
`COc1ccc(-c2nc(N/N=C/c3c[nH]c4ccccc34)nc(N3CCOCC3)c2C#N)cc1`: the growth in experiment [1] is -2.03% (active); in experiment [2] it was 71.9%; in experiment [3], 92.5%; in [4], 125%; in experiment [5], 105%; in [6] it was 115%. The growth is 80.9% in experiment [7], 93.4% in experiment [9] and 96.5% in experiment [10].
Turning to `O=[N+]([O-])c1cccc(-c2nc(-c3ccc(Cl)cc3Cl)cn2-c2ccccc2)c1`, the growth in experiment [1] is -65% (active); in experiment [2], 61.7%; in experiment [3] it was -59.2% (active); in [4] it was 12.1%; in experiment [5] it was -93.3% (active); in [6] it was 33.4%. The growth in [7] is 29.7%; in experiment [9] it was -38.8% (active); in experiment [10], -1.46% (active).
Turning to `COc1ccc(C(=O)c2cc3c(N)c(C(=O)Nc4cccc(Br)c4C)sc3nc2C)cc1`, the growth in experiment [1] was -21.4% (active); in experiment [2], 8.87% (active); in experiment [3] it was 1.15% (active); in experiment [4], 40.6%; in experiment [5] it was 37.4%; in experiment [6], 23.2%. In addition, the values for the growth in experiment [7], in [9] and in [10] were 24.3%, 12.4% and 0.768% (active), respectively.
For `CC(=O)N1N=C(c2cccc(Nc3ccncc3)c2)CC1c1ccccc1` (configuration not stated), the growth in [1] is 58.3%; in [2], 76.2%; in experiment [3] it was 88.9%; in experiment [4], 90.1%; in experiment [5] it was 89.7%; in experiment [6], 84.2%. The growth is 96% in experiment [7], 83.4% in [9] and 91.9% in experiment [10].
As to `O=C(Nc1nc2ccc(S(=O)(=O)Nc3ccc(C4(C(F)(F)F)CC4)cc3)cc2[nH]1)c1cnccn1`, the growth in experiment [1] was 20%; in [2], 30.3%; in [3], 55.4%; in [4], 56.8%; in experiment [5], 46.1%; in experiment [6] it was 58%. Moreover, the growth in experiment [8] was -18.6% (active); in [9], 17.6%; in experiment [10], 21%.
Regarding `O=S(=O)(NCCCNc1nccc(-c2c(-c3cccc(O)c3)nc3occn23)n1)c1ccc(Br)cc1`, the growth in experiment [1] was 89.8%; in experiment [2], 86.4%; in [3], 86%; in [4], 137%; in experiment [5] it was 118%; in experiment [6], 94%. The growth is 102% in experiment [8], 91.6% in experiment [9] and 107% in [10].
With `COc1cccc(CCC(=O)c2cc3c(N)c(C(=O)Nc4cccc(Cl)c4C)sc3nc2C)c1`, the growth in experiment [1] is 9.08% (active); in experiment [2] it was 7.83% (active); in experiment [3], 24.1%; in experiment [4] it was 28.3%; in experiment [5] it was 36.9%; in [6] it was 32.4%. Moreover, the growth in [7] was 24.4%; in experiment [9] it was 2.96% (active); in experiment [10], 10.7%.
On to `O=C(CN1CCOCC1)Nc1ccc2ncnc(Nc3ccc(Oc4cccc(C(F)(F)F)c4)c(Cl)c3)c2c1`, for which the growth in experiment [1] is 61.5%; in experiment [2], 51.5%; in experiment [3] it was 49.8%; in experiment [4], 64.3%; in [5] it was 55%; in experiment [6] it was 16%. The growth in experiment [8] was 33.8%; in experiment [9], 70.8%; in [10], 42.3%.
As for `c1ccc(C2CC(c3cccc(Nc4ccncc4)c3)=NN2c2ccccc2)cc1` (configuration not stated), the growth is 5.55% (active) in experiment [1]; 16.2% in experiment [2]; 68.5% in experiment [3]; 81.6% in experiment [4]; 67.5% in experiment [5]; 84.1% in experiment [6]. In addition, the growth in [7] was 62.6%; in experiment [9] it was 82.5%; in [10] it was 74.2%.
In the case of `CC(=O)[C@@H]1CC[C@]2(C(N)=O)CC[C@]3(C)[C@H](CC[C@@H]4[C@@]5(C)CCC(=O)C(C)(C)[C@@H]5CC[C@]43C)[C@@H]12`, the growth is 94.4% in experiment [1]; 80.4% in [2]; 109% in [3]; 101% in [4]; 89.1% in experiment [5]; 90.6% in experiment [6]. For the same molecule, the growth in [8] is 103%; in [9], 120%; in [10], 98.7%.
Consider `COc1cccc2cc(-c3cc4ccccc4[nH]3)/c(=N/C(=S)Nc3ccc(C)cc3)oc12`, for which the growth is 123% in experiment [1]; 114% in experiment [2]; 54% in experiment [3]; 89.4% in experiment [4]; 34.6% in experiment [5]; 64.7% in experiment [6]. Also, the growth was 81.2% in [8], 14.1% in experiment [9] and 50.8% in [10].
On to `Cc1cc2nc(-c3ccccc3)c(-c3ccccc3)nc2cc1C`, for which the growth in experiment [1] is 76.9%; in [2] it was 88.1%; in experiment [3], 108%; in experiment [4] it was 115%; in experiment [5] it was 98.9%; in [6] it was 108%. In addition, the growth in [7] is 112%; in [9], 118%; in experiment [10], 93.1%.

(Values after PubChem BioAssay (NCI).)
